{
  "source": "the supplement of paper PMC8728848",
  "test_in_all_cases": "glycan array binding signal (z-score within array); higher = stronger binding",
  "conditions_in_all_cases": "glycan notation: IUPAC condensed, linker removed",
  "key": {"[1]": {"target": "Fuc(a1-2)Gal", "outline": "(§1)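 The binding signal is a Z-score computed within each array. Data were drawn from 3228 arrays in the Consortium for Functional Glycomics database, restricted to those with a known protein sequence. Scores were averaged over arrays of the same protein sequence at different concentrations or buffers, and over linkers, and negative values can be taken as non-binding.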"}, "[2]": {"target": "Fuc(a1-2)Gal(b1-4)GlcNAc(b1-2)Man(a1-3)[Fuc(a1-2)Gal(b1-4)GlcNAc(b1-2)Man(a1-6)]Man(b1-4)GlcNAc(b1-4)GlcNAc", "outline": "as §1"}, "[3]": {"target": "Fuc(a1-2)Gal6S(b1-3)GlcNAc", "outline": "as §1"}, "[4]": {"target": "Fuc(a1-2)[Gal(a1-3)]Gal(b1-3)GalNAc", "outline": "as §1"}, "[5]": {"target": "Fuc(a1-2)[Gal(a1-3)]Gal(b1-3)GalNAc(b1-3)Gal(a1-4)Gal(b1-4)Glc", "outline": "as §1"}, "[6]": {"target": "Fuc(a1-2)[GalNAc(a1-3)]Gal(b1-3)GalNAc(b1-3)Gal(a1-4)Gal(b1-4)Glc", "outline": "as §1"}, "[7]": {"target": "Fuc(a1-2)[GalNAc(a1-3)]Gal(b1-4)GlcNAc(b1-3)Gal(b1-4)GlcNAc(b1-3)Gal(b1-4)GlcNAc", "outline": "as §1"}, "[8]": {"target": "Fuc(a1-3)[Gal(b1-4)]GlcNAc(b1-2)Man(a1-3)[Fuc(a1-3)[Gal(b1-4)]GlcNAc(b1-2)Man(a1-6)]Man(b1-4)GlcNAc(b1-4)[Fuc(a1-6)]GlcNAc", "outline": "as §1"}, "[9]": {"target": "Fuc(a1-3)[Gal(b1-4)]GlcNAc(b1-3)GalNAc", "outline": "as §1"}, "[10]": {"target": "Gal(a1-3)Gal(b1-3)GlcNAc(b1-3)GalNAc", "outline": "as §1"}, "[11]": {"target": "Gal(a1-3)Gal(b1-3)[Fuc(a1-4)]GlcNAc(b1-2)Man(a1-3)[Gal(a1-3)Gal(b1-3)[Fuc(a1-4)]GlcNAc(b1-2)Man(a1-6)]Man(b1-4)GlcNAc(b1-4)GlcNAc", "outline": "as §1"}, "[12]": {"target": "Gal(a1-3)Gal(b1-4)GlcNAc(b1-6)GalNAc", "outline": "as §1"}, "[13]": {"target": "Gal(b1-3)GlcNAc(b1-3)Gal(b1-3)GlcNAc", "outline": "as §1"}, "[14]": {"target": "Gal(b1-3)GlcNAc(b1-3)Gal(b1-4)GlcNAc", "outline": "as §1"}, "[15]": {"target": "Gal(b1-3)GlcNAc(b1-3)Gal(b1-4)GlcNAc(b1-2)[Gal(b1-3)GlcNAc(b1-3)Gal(b1-4)GlcNAc(b1-6)]Man(a1-6)[Gal(b1-3)GlcNAc(b1-3)Gal(b1-4)GlcNAc(b1-2)Man(a1-3)]Man(b1-4)GlcNAc(b1-4)[Fuc(a1-6)]GlcNAc", "outline": "as §1"}, "[16]": {"target": "Gal(b1-3)GlcNAc(b1-3)Gal(b1-4)GlcNAc(b1-3)Gal(b1-4)GlcNAc(b1-2)[Gal(b1-3)GlcNAc(b1-3)Gal(b1-4)GlcNAc(b1-3)Gal(b1-4)GlcNAc(b1-6)]Man(a1-6)[Gal(b1-3)GlcNAc(b1-3)Gal(b1-4)GlcNAc(b1-3)Gal(b1-4)GlcNAc(b1-2)Man(a1-3)]Man(b1-4)GlcNAc(b1-4)[Fuc(a1-6)]GlcNAc", "outline": "as §1"}, "[17]": {"target": "Gal(b1-3)GlcNAc(b1-3)Gal(b1-4)GlcNAc(b1-6)[Gal(b1-3)GlcNAc(b1-3)]Gal(b1-4)Glc", "outline": "as §1"}, "[18]": {"target": "Gal(b1-3)[Neu5Ac(b2-6)]GalNAc", "outline": "as §1"}, "[19]": {"target": "Gal(b1-4)GlcNAc(b1-2)Man(a1-3)Man(b1-4)GlcNAc(b1-4)GlcNAc", "outline": "as §1"}, "[20]": {"target": "Gal(b1-4)GlcNAc(b1-2)[Gal(b1-4)GlcNAc(b1-4)]Man(a1-3)[GlcNAc(b1-4)][Gal(b1-4)GlcNAc(b1-2)[Gal(b1-4)GlcNAc(b1-6)]Man(a1-6)]Man(b1-4)GlcNAc(b1-4)GlcNAc", "outline": "as §1"}, "[21]": {"target": "Gal(b1-4)GlcNAc(b1-3)Gal(b1-4)GlcNAc(b1-2)Man(a1-3)[Gal(b1-4)GlcNAc(b1-3)Gal(b1-4)GlcNAc(b1-2)Man(a1-6)]Man(b1-4)GlcNAc(b1-4)[Fuc(a1-6)]GlcNAc", "outline": "as §1"}, "[22]": {"target": "Gal(b1-4)GlcNAc(b1-3)Gal(b1-4)GlcNAc(b1-2)[Gal(b1-4)GlcNAc(b1-3)Gal(b1-4)GlcNAc(b1-6)]Man(a1-6)[Gal(b1-4)GlcNAc(b1-3)Gal(b1-4)GlcNAc(b1-2)Man(a1-3)]Man(b1-4)GlcNAc(b1-4)GlcNAc", "outline": "as §1"}, "[23]": {"target": "Gal(b1-4)GlcNAc(b1-3)Gal(b1-4)GlcNAc(b1-2)[Gal(b1-4)GlcNAc(b1-3)Gal(b1-4)GlcNAc(b1-6)]Man(a1-6)[Gal(b1-4)GlcNAc(b1-3)Gal(b1-4)GlcNAc(b1-2)Man(a1-3)]Man(b1-4)GlcNAc(b1-4)[Fuc(a1-6)]GlcNAc", "outline": "as §1"}, "[24]": {"target": "Gal(b1-4)GlcNAc(b1-6)Gal(b1-4)GlcNAc", "outline": "as §1"}, "[25]": {"target": "Gal(b1-4)GlcNAc(b1-6)[Gal(b1-4)GlcNAc(b1-3)]GalNAc", "outline": "as §1"}, "[26]": {"target": "Gal3S(b1-4)[Fuc(a1-3)]Glc6S", "outline": "as §1"}, "[27]": {"target": "Gal3S(b1-4)[Fuc(a1-3)]GlcNAc6S", "outline": "as §1"}, "[28]": {"target": "Gal6S(b1-3)GlcNAc6S", "outline": "as §1"}, "[29]": {"target": "GalNAc(a1-3)GalNAc(b1-3)Gal(a1-4)Gal(b1-4)GlcNAc", "outline": "as §1"}, "[30]": {"target": "Glc(a1-6)Glc(a1-6)Glc(a1-6)Glc", "outline": "as §1"}},
  "note": "About 410 targets per protein were measured; listed, in parts, are those with the strongest signals and a random draw of the rest.",
  "data": [
    {"binder": "LlpA (Burkholderia cenocepacia) (protein) MGSSHHHHHHSSGLVPRGSHKILGSNETLSAGNVVYSDNGQYHLAMQTDGNLVVYGPTGAVWQSQTSGSGGNRAVMQGDGNLVIYRADNTAAWSSKTAHPGAFLAVQDDGNVVIYWPRPAWASNTSDPATQQSAESKYLASGSTMSAGQTVTVAQYMLVFQADGNLVLYKNGGNPIWSTGTQGKGATYAVMQSDGNFVIYAGSTALWSTKTNGANGAQLVLQSDGNLVIYAPTAAWSTKFGLVTAPTSTSTSNNGPGSGICVGVCPPHPLNGNPFSPVGVGTTGLGFPTPGYPGAAF", "values": [
      {"measurement": "glycan array binding signal (z-score)", "setting": "[1]", "result": 1.82},
      {"measurement": "glycan array binding signal (z-score)", "setting": "[2]", "result": -0.314},
      {"measurement": "glycan array binding signal (z-score)", "setting": "[3]", "result": 0.167},
      {"measurement": "glycan array binding signal (z-score)", "setting": "[4]", "result": 0.017},
      {"measurement": "glycan array binding signal (z-score)", "setting": "[5]", "result": -0.361},
      {"measurement": "glycan array binding signal (z-score)", "setting": "[6]", "result": -0.271},
      {"measurement": "glycan array binding signal (z-score)", "setting": "[7]", "result": 1.26},
      {"measurement": "glycan array binding signal (z-score)", "setting": "[8]", "result": 2.08},
      {"measurement": "glycan array binding signal (z-score)", "setting": "[9]", "result": 0.159},
      {"measurement": "glycan array binding signal (z-score)", "setting": "[10]", "result": -1.16},
      {"measurement": "glycan array binding signal (z-score)", "setting": "[11]", "result": 1.1},
      {"measurement": "glycan array binding signal (z-score)", "setting": "[12]", "result": 0.692},
      {"measurement": "glycan array binding signal (z-score)", "setting": "[13]", "result": -0.418},
      {"measurement": "glycan array binding signal (z-score)", "setting": "[14]", "result": -0.526},
      {"measurement": "glycan array binding signal (z-score)", "setting": "[15]", "result": 1.84},
      {"measurement": "glycan array binding signal (z-score)", "setting": "[16]", "result": 0.703},
      {"measurement": "glycan array binding signal (z-score)", "setting": "[17]", "result": 1.7},
      {"measurement": "glycan array binding signal (z-score)", "setting": "[18]", "result": -0.687},
      {"measurement": "glycan array binding signal (z-score)", "setting": "[19]", "result": 1.84},
      {"measurement": "glycan array binding signal (z-score)", "setting": "[20]", "result": 0.349},
      {"measurement": "glycan array binding signal (z-score)", "setting": "[21]", "result": 2.46},
      {"measurement": "glycan array binding signal (z-score)", "setting": "[22]", "result": 0.339},
      {"measurement": "glycan array binding signal (z-score)", "setting": "[23]", "result": 1.91},
      {"measurement": "glycan array binding signal (z-score)", "setting": "[24]", "result": -0.14},
      {"measurement": "glycan array binding signal (z-score)", "setting": "[25]", "result": 1.6},
      {"measurement": "glycan array binding signal (z-score)", "setting": "[26]", "result": 1.83},
      {"measurement": "glycan array binding signal (z-score)", "setting": "[27]", "result": 0.427},
      {"measurement": "glycan array binding signal (z-score)", "setting": "[28]", "result": -0.227},
      {"measurement": "glycan array binding signal (z-score)", "setting": "[29]", "result": -0.419},
      {"measurement": "glycan array binding signal (z-score)", "setting": "[30]", "result": 0.011}
    ]}
  ]
}
